Assay outcomes from PubChem BioAssay.
IDE exosite inh – exo-site inhibitors of human insulin-degrading enzyme. z-score at 20 µM. purified IDE, FL-6b probe fluorescence polarization; hits give low values. AID 1259349. hit rate 6.3% among 17,000. P14735;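 active = z-score of -3 or lower, meaning strong loss of probe binding signal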;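 also: His-tagged human IDE residues 42-1019 made in E. coli with 30 nM FL-6b probe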
A number is an active result; 0 = inactive. The entries come from a sample that favours hits as a whole.

SMILES | IDE exosite inh
CCCC#Cc1ccc([C@H]2[C@H](CO)N3C(=O)CN(C(=O)Nc4ccccc4)C[C@@H]23)cc1 | 0
CC(C)C#Cc1ccc([C@H]2[C@H](CO)N3C(=O)CN(C(=O)c4ccccn4)C[C@@H]23)cc1 | 0
O=C(C[C@H]1CC[C@@H]2NC[C@@H](O)COC[C@H]2O1)NCCc1ccncc1 | 0
O=C(c1cccc(F)c1)N1CCCCN2[C@H](CO)[C@@H](c3ccc(-c4cccnc4)cc3)[C@H]2C1 | 0
O=C(CN1CCOCC1)N1CC(=O)N2[C@@H](CO)[C@H](c3ccc(-c4ccccc4)cc3)[C@@H]2C1 | 0
OC[C@H]1[C@@H](c2ccc(-c3ccccc3F)cc2)[C@H]2CN(Cc3ccncc3)CCCCN21 | 0
O=C(Nc1ccccc1F)N1CC(=O)N2[C@H](CO)[C@@H](c3ccc(C#Cc4ccccc4)cc3)[C@H]2C1 | 0
O=C(Nc1ccc(F)cc1)N1CC(=O)N2[C@H](C1)[C@H](c1ccc(C#Cc3ccccc3)cc1)[C@@H]2CO | 0
CO[C@@H]1CN(C)C(=O)c2cc(NC(=O)c3ccc(Oc4ccccc4)cc3)ccc2OC[C@@H](C)NC[C@H]1C | -13.5
CCC(=O)N1CC(=O)N2[C@H](CO)[C@@H](c3ccc(C#CCc4ccccc4)cc3)[C@@H]2C1 | 0
CCC(=O)N(C)C[C@@H]1[C@H](c2ccc(-c3ccccc3F)cc2)[C@H](CO)N1C(C)=O | 0
C[C@@H](O)C#Cc1ccc([C@@H]2[C@H](CO)N3CCCCN(C(=O)c4ccc5c(c4)OCO5)C[C@@H]23)cc1 | 0
O=C(NC1CCCC1)N1CCCCN2[C@@H](CO)[C@H](c3ccc(-c4ccccc4)cc3)[C@@H]2C1 | -3.01
C/C=C/c1ccccc1[C@H]1[C@@H](C#N)N(C(=O)CN2CCOCC2)[C@H]1CO | 0
CCCC#Cc1ccc([C@H]2[C@H](C#N)N(S(C)(=O)=O)[C@H]2CO)cc1 | 0
COCC(=O)N1CCC2(CC1)CN(S(C)(=O)=O)[C@H](CO)c1[nH]c3cc(OC)ccc3c12 | 0
COc1cccc(NC(=O)Nc2ccc3c(c2)C(=O)N(C)C[C@@H](OC)[C@H](C)CN[C@@H](C)CO3)c1 | 0
COc1cccc(-c2ccc([C@H]3[C@H]4CN(C(=O)C5CCOCC5)CC(=O)N4[C@H]3CO)cc2)c1 | 0
Cc1cccc(-c2ccc([C@H]3[C@H](CO)N4CCCCN(C(=O)NC(C)C)C[C@@H]34)cc2)c1 | -14
CC(C)NC(=O)N1CCCCN2[C@H](CO)[C@H](c3ccc(Br)cc3)[C@@H]2C1 | 0
COc1ccc2c3c(n(C)c2c1)[C@@H](CO)N(Cc1ccccc1OC)CC31CCN(CC2CC2)CC1 | 0
COc1ccc(C#Cc2ccc([C@H]3[C@H]4CN(C(=O)Nc5ccccc5)CCCCN4[C@H]3CO)cc2)cc1 | 0
COc1cccc(C#Cc2ccc([C@@H]3[C@H]4CN(C(=O)C5CC5)CC(=O)N4[C@H]3CO)cc2)c1 | 0
Cc1ccccc1-c1ccc([C@H]2[C@H]3CN(S(=O)(=O)c4cn(C)cn4)CCCCN3[C@H]2CO)cc1 | -3.6
O=C(c1ccncc1)N1CC(=O)N2[C@H](C1)[C@H](c1ccc(-c3ccccc3)cc1)[C@@H]2CO | 0
